Source: PubChem BioAssay (Sanford-Burnham Center for Chemical Genomics)
Compounds with a hit are over-represented: about 1.1% of the library has one in this group of screens.
GC-A act: GC-A (human) enzyme activation; HEK293 GC-A cells, cGMP TR-FRET, EC30 ANP; 0% at EC30 ANP, 100% saturating ANP; 0.14% of 370,000 active; P16066; activation, % at 10 µM; in the data active = activation above about 40%
GC-B act: GC-B (human) receptor activation | P20594 | HEK293-GC-B cells, CNP EC30, cGMP TR-FRET; 0% at EC30 CNP, 100% saturating CNP | activation, % at 10 µM | 0.11% of 370,000 active | AID 1920062;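 active = activation at 10 µM reaching about 35% in either raw or pattern-adjusted values, limit read from the data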
FAS TE block: blocks the thioesterase domain of human fatty acid synthase; P49327; recombinant FAS-TE, OMFH fluorogenic substrate, fluorescence endpoint; inhibition, % at 15 µM; 0.67% of 360,000 active;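 active = compounds whose normalised, plate-corrected inhibition of enzyme fluorescence in the single-dose primary screen is 50% or more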;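 also: 0% = DMSO with enzyme and 100% = substrate without enzyme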
aDG glyco up: increases alpha dystroglycan glycosylation | Pro5-aDG cells, alpha-DG glycosylation AlphaScreen (IIH6); 0% Pro5, 100% B10-LARGE cell signal | activation, % at 10 µM | 0.22% of 360,000 active;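 active = activation of at least 8% versus controls, or a plate z-score of at least 8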;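 also: Pro5 are CHO cells carrying HIG-tagged alpha-DG that lacks glycosylation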
* marks the source's active call; other numbers are inactive results; . = not tested or not shown.

SMILES	GC-A act	GC-B act	FAS TE block	aDG glyco up
CCOC(=O)C(C)(C)CC#CCN(CC#Cc1ccccc1)S(=O)(=O)c1ccc(C)cc1	2	9	.	.
COc1ccccc1[C@@H]1C(c2cccc(Cl)c2)=NN(c2ccc(Br)cc2)[C@H]1C(=O)N1CCOC1=O	0	0	22	1
COc1ccccc1[C@@H]1C(c2cccc(C)c2)=NN(c2ccccc2)[C@H]1C(=O)N1CCOC1=O	-4	-9	74*	0
CCOc1cc(/C=C2/C(=O)ON=C2C)ccc1OCc1ccccc1	43*	37*	.	.
Cc1cc(C(C#N)c2ccc(Cl)cc2)c(Cl)cc1NC(=O)c1cc(I)cc(I)c1O (stereo not drawn)	0	2	57*	0
Nc1ccn([C@@H]2O[C@H](C(=O)N[C@H](Cc3ccccc3)C(=O)NCC(=O)N3CCOCC3)[C@@H](O)[C@H]2O)c(=O)n1	-1	2	.	.
O=C(O)c1ccc(N/N=C/c2c[nH]c3ccccc23)cc1	-4	-2	-3	0
COc1ccc(C(=O)NCC2CCN(C(=O)C(=O)c3cccs3)CC2)c(OC)c1	-4	-1	.	.
O=C(Cn1ncc(Cl)c(Cl)c1=O)c1ccc(Cl)cc1	70*	22	14	0
O=C(OCc1ccccc1C(F)(F)F)c1cc([N+](=O)[O-])ccc1N1CCOCC1	-2	-1	33	0
CC(C)(C)NCC(O)COc1ccccc1C(=O)CCc1ccccc1 (stereo not drawn)	-11	-9	-5	2.5*
CCOC(=O)CN1C(=O)S/C(=C/c2ccc(OC)c([N+](=O)[O-])c2)C1=O	10	12	30	0
Cc1cc(C(=O)Nn2c(C3CCCCC3)nc3ccccc3c2=O)ccc1[N+](=O)[O-]	3	1	26	0
COc1ccc(C(=O)N[C@H]2CC[C@@]34CCCN3C(=O)CCC[C@H]4[C@H]2C)cc1	1	5	.	.
COc1ccc(CNCCc2ccc(Cl)cc2)cc1OCc1ccccc1	.	.	-1	2.7*
CC(C)(C)c1cc[n+](C2=C([O-])c3ccccc3C(=O)/C2=N\S(=O)(=O)c2cccs2)cc1	3	-3	10	3.9*
Brc1ccc(N=NNc2ccccc2)cc1	45*	-9	20	0
COc1ccc2cc1Oc1ccc(cc1)C[C@H]1c3c(cc(OC)c4c3Oc3c(ccc5c3[C@H](C2)N(C)CC5)O4)CCN1C	.	.	66*	-1
CC(C)(C)C(=O)Cn1ncc(Cl)c(Cl)c1=O	42*	-8	-9	0
C=CCSc1nnc2nc3c(nn12)c1cc(C)ccc1n3CC=C	50*	51*	6	0
O=C(N[C@H](C(=O)N1CCC[C@H]1C(=O)NC1CCCC1)c1ccccc1)C1CC1	4	2	.	.
Cc1c(/C=N/NC(=O)c2cccnc2)c2ccccc2n1Cc1ccccc1	58*	29	-5	3
NC(=O)c1c(N)[nH]c(C(=O)c2ccccc2)c1-c1cccc2ccccc12	-1	-1	.	.
COc1ccc2[nH]c3c(N4CCc5ccccc5C4)ncnc3c2c1	14	23	21	0
CC(=O)CC[C@@H]1CC[C@]2(CCCN(C(=O)c3ccc4ccccc4n3)C2)O1	0	-3	.	.
SMILES	GC-A act	GC-B act	FAS TE block	aDG glyco up
O=C1ON=C(c2ccccc2)/C1=C/c1ccco1	36	35*	-7	0
COc1ccc(/C=C/C(=O)Nc2cc(S(=O)(=O)N3CCOCC3)ccc2N2CCCC2)cc1OC	2	3	2	0
CCOC(=O)N1CCN(C(=O)C2CCN(C(=O)c3ccccc3C)CC2)CC1	41*	18	6	0
COc1ccc(CN2CC(=O)N3[C@H]4c5ccccc5OC[C@@H]4[C@H](c4ccccc4)[C@]3(C)C2=O)cc1	-5	-5	47	0
O=C(Nc1nc2c(F)cc(F)cc2s1)C1CCN(C(=O)c2ccc(F)cc2)CC1	68*	-7	-3	0
Cn1c(=O)c2c(nc(NCc3ccco3)n2CCc2ccccc2)n(C)c1=O	8	6	-4	0
CCCCSc1nc2c([nH]1)c(=S)n(C)c(=O)n2C	34	37*	-4	0
O=C1C(Cc2ccccc2)Nc2ncnc(N3CCc4ccccc4C3)c2N1Cc1ccc(Cl)cc1 (stereo not drawn)	.	.	55*	1
COc1cccc(S(=O)(=O)NCc2ccc(C(=O)Nc3ccc(Cl)cc3)cc2)c1	-3	11	-2	0
Cc1cccn2c(=O)c(C(=O)NC3CCCCC3)c(O)nc12	2	-6	1	0
Cc1ccc(S(=O)(=O)Oc2ccc(N3C(=O)C4C5CCC(C5)C4C3=O)cc2)cc1 (stereo not drawn)	-3	3	7	1
Cc1ccc(S(=O)(=O)n2ccc(-c3c(-c4ccccc4)noc3C)n2)cc1	-15	-7	.	.
CC(=O)c1csc(-c2cccc(-c3nc4ccc(Cl)cn4c3NC3CCCCC3)c2)c1	51*	56*	26	0
COC(=O)C1=C(C)N(C)C(=NCC2CC2)NC1c1cccc(Cl)c1 (stereo not drawn)	-21	-19	.	.
Cc1c(NC(=O)c2cc3c(s2)-c2ccccc2OC3)cccc1[N+](=O)[O-]	39	59*	41	1
N=c1n(CCN2CCCCC2)c2ccccc2n1CC(=O)c1ccc(Cl)c(Cl)c1	-5	-4	37	5.4*
CC(=O)Nc1ccc(S(=O)(=O)Nc2cccc(-c3nc4cc(C)ccc4o3)c2)cc1	-1	-5	36	3.9*
CCOc1ccc(S(=O)(=O)NC(C)(C)C)cc1-c1nc2c(C(C)(C)C)nn(C)c2c(=O)[nH]1	57*	60*	23	0
CCCCN(C)C(=O)C(Cc1ccccc1)NS(=O)(=O)c1ccc2c(c1)c(=O)n(C)c(=O)n2C (stereo not drawn)	-1	47*	4	0
S=C(Nc1ccc(Nc2ccccc2)cc1)Nc1ccccn1	7	-3	22	9.4*
Cc1occc1C(=O)Nc1nnc(C(F)(F)F)s1	-1	2	-7	0
CC(=O)N1Cc2ccccc2CC1C(=O)N1CCN(c2ccccc2)CC1 (stereo not drawn)	1	78*	-6	0
CC(C)C[C@H](NC(=O)c1nc[nH]c1C(=O)NC1CCN(C(=O)OC(C)(C)C)CC1)C(=O)OC(C)(C)C	1	3	20	0
c1csc(-c2nc3nc4ccccc4nc3n2Cc2ccc3c(c2)OCO3)c1	25	38*	26	0
N#C/C(C(N)=O)=c1/ccc2c(c1)N1C3=C(CCCC3)CC3CCCCC31N=2 (stereo not drawn)	-26	-27	.	.
O=C(Nc1ncnc2c1C(c1ccccc1)c1c(ccc3ccccc13)O2)c1ccccc1 (stereo not drawn)	-19	-11	96*	1
O=C(Nc1ccc(F)cc1)N[C@@H]1C[C@@H]2O[C@H](CO)CC[C@@H]2O[C@@H]1CCc1ccc(C2=CCCC2)cc1	7	-7	.	.
